Hit rate of the full screen: of about 38,000 compounds, about 1,200 (3.2%) showed an effect of 50% or more. The median lay at about -58%. For the sample, strong results were picked, then their nearest neighbours and some compounds at random.
Tested on: Plasmodium falciparum
Assay: Calibr Malaria Delayed Death Assay SOP
Format: functional, organism-based
Set-up: scale not given: in the data most compounds retested in dose-response had high values
Details: concentration 4.99e-06 (unit not given; other assays of the set use mol/L)

Structure (SMILES) | Percent Effect [%]
Cc1ccccc1CN1CCC2(CCCN2C(=O)C(C)C)CC1 | -62.94
Cc1n[nH]cc1CNC1CCN(c2ccc(F)cc2)CC1.Cl | -38.43
COc1ccc(S(=O)(=O)N2Cc3c(CN(C)C)nn(C)c3C2)cc1.O=C(O)C(F)(F)F | 40.82
Cc1nc(CN2CCCC(N(C)Cc3c(C)noc3C)C2)no1 (stereo not given) | 57.32
N#Cc1cc(C#N)c(SCC(=O)NCc2ccc(F)cc2)nc1N | -76.83
O=c1c(NCc2ccco2)c(NCC(O)CN2CCOCC2)c1=O (stereo not given) | -219.4
COc1ccccc1N1CCC(CNC(=O)N(C)Cc2ccco2)C1 (stereo not given) | -114.8
COc1ncc(CN(CCN(C)C)Cc2ccc(C)s2)cn1 | -3.016
Cc1cccc(NC(=O)c2cccc(OCc3nnnn3C)c2)n1 | 80.42
Cc1ccc(N2CCO[C@H]3CN(Cc4cccs4)C[C@H]32)nn1.O=C(O)C(F)(F)F.O=C(O)C(F)(F)F | -16.91
Cc1ncoc1C(=O)N1CC[C@@H](O)[C@@H](O)[C@H](N2CCC(F)(F)CC2)C1 | -177.2
NC(=O)c1ccc(CN2CCCC(N3CCCCCC3)C2)cc1 (stereo not given) | -140
CC(C)(C)c1cnc(CN(Cc2cccnc2)CC2CCCO2)o1 (stereo not given) | 21.12
CSCc1cc(F)ccc1CNCc1ncc[nH]1 | -2.338
OCCNc1nc(NCc2cccnc2)nc2nccnc12 | -78.22
COc1cccc(CC2CCCN2CC(N)=O)c1 (stereo not given) | -61.65
CCN1CCCN(S(=O)(=O)c2cc3ccccc3o2)CC1 | 83.88
O=S(=O)(C1CC1)N1CCc2ncnc(N3CCOCC3)c2CC1 | -72.08
COc1cc(OC)c(CNC(=O)NCc2ccc(C#N)cc2)c(OC)c1 | -15.69
COc1ccc(C)cc1CC(=O)NC1(C#N)CCOCC1 | -117.4
CC(C)n1ccnc1C1CCCN(Cc2ccc(F)c(F)c2)C1 (stereo not given) | 8.859
COC(=O)CN1Cc2cc3c(cc2NCCC1=O)OCO3 | -54.83
O=C(NCC1(O)CCSC1)c1cccc(-n2cccn2)c1 (stereo not given) | -128.5
FC(F)(F)Oc1cccc(CNC[C@H]2Cn3ccnc3CO2)c1 | -105.1
O=C(CNc1ccccc1Cl)Nc1cc(-n2cnnn2)ccc1F | -95.2
CCc1ncc(C(=O)NC(C)(C)C(=O)OC)s1 | -64.84
COc1ncccc1CN1C[C@@H]2OCCN(CCN(C)C)[C@@H]2C1.O=C(O)C(F)(F)F.O=C(O)C(F)(F)F.O=C(O)C(F)(F)F | -6.564
CN1CC(C(=O)N2CCN(c3cccc(Cl)c3)C(=O)C2)NC1=O (stereo not given) | -61.36
COc1ccc(Oc2nccc3occc23)cc1CN1CCCC1 | 59.92
CN(C)C(=O)N1CCC2(CCCN(c3ncccn3)C2)C1.O=C(O)C(F)(F)F (stereo not given) | -156.2
